This note sets out measurements from PubChem BioAssay (Tox21).

The target of assay [1] is Retinoic acid receptor RXR-alpha (Homo sapiens) (UniProt P19793). Kind of assay: qHTS assay to identify small molecule agonists of the RXR signaling pathway (AID 1159527; calls by dose curve; note: nearly all actives have a fitted effect of over 35% in size; note: potency is the fitted concentration of half-maximal effect). A digest of the protocol: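 Cells plated at 2,000/well, rested 5 hr at 37 C, pin-dosed with DMSO compound solutions, incubated 16 hr, then loaded with B/G FRET substrate for 2 hr at RT before dual-emission fluorescence reading.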

Assay [2] in a line: qHTS assay to identify small molecule agonists of the RXR signaling pathway - cell viability counter screen (AID 1159529).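 For activity change, negative = cytotoxicity: HEK 293T cells carrying an RXR-alpha UAS beta-lactamase reporter; series mostly up to about 77 µM.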 Note: nearly all actives have a fitted effect of over 50% in size. Note: potency is the fitted concentration of half-maximal effect. A digest of the protocol:
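Steps: seed RXR-alpha-UAS-bla HEK 293T cells in assay medium containing 2% charcoal-stripped FBS; incubate 5 hr; add compounds in DMSO; incubate 16 hr at 37 C; after the bla read, add CellTiter-Glo and read luminescence at 30 min.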
For orientation: In qHTS, concentration-response curves come from the screen itself.

Assay [3] is described as follows: qHTS assay to identify small molecule antagonists of the retinoid acid receptor (RAR) signaling pathway - cell viability counter screen (AID 1159551). Note: nearly all actives have a fitted effect of over 35% in size. Note: potency is the fitted concentration of half-maximal effect. A digest of the protocol:
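Seed C3RL4 cells; next day add compound, then retinol to 1 uM final; incubate 6 h at 37 C; add CellTiter-Glo; read luminescence after 30 min at RT.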

Assay [4] in a line: qHTS assay to identify small molecule antagonists of the retinoic acid receptor (RAR) signaling pathway (AID 1159552; note: nearly all actives have a fitted effect of over 50% in size). The method in brief: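 Retinol at 1 uM final stimulated RARE-luciferase expression in C3RL4 cells exposed to test compounds for 6 hr at 37 C. Reduced luminescence, read 30 min after detection reagent, indicated pathway antagonism.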
A short description of assay [5]: qHTS assay to identify small molecule agonists of the retinoic acid receptor (RAR) signaling pathway (AID 1159553). A digest of the protocol:
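Activation of retinol signaling was monitored via a RARE luciferase reporter in C3RL4 cells. After 6 hr compound treatment at 37 C, detection reagent was added for 30 min at room temperature before luminescence reading.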

The nature of assay [6]: qHTS assay to identify small molecule antagonists of the estrogen related receptor (ERR) signaling pathway - cell viability counter screen (AID 1224818).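 Note: series mostly up to about 46 µM; viability measured after 17.5 h of compound exposure.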 The method in brief: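 In the same ERR cell assay, compound-treated wells (17.5 h, 37 C) were multiplexed with a fluorogenic viability reagent, CellTiter-Fluor, read after 30 min to flag cytotoxic substances.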
The nature of assay [7]: qHTS assay to identify small molecule antagonists of the estrogen related receptor (ERR) signaling pathway (AID 1224819;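 note: luminescence from an ERR-driven luciferase reporter measured with One-Glo reagent; series mostly up to about 46 µM; nearly all actives have a fitted effect of over 50% in size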). A digest of the protocol:
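qHTS in ERR cells, 2,000/well, 1536 format. Cpd (DMSO) added after 6 h settle, 18 h 37 C. One-Glo luminescence, 30 min RT.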

A short description of assay [8]: qHTS assay to identify small molecule agonists of the estrogen related receptor (ERR) signaling pathway (AID 1224820). The method in brief:
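Cells: ERR line from NTP, 2,000/well. Pre-incubation 6 h, 37 C/5% CO2. Compound (DMSO) pin transfer, 18 h 37 C. One-Glo, 30 min RT, luminescence.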

For assay [9], the system named is estrogen-related receptor alpha (ERRalpha) with PGC-1alpha coactivator, human. Put plainly: qHTS assay to identify small molecule antagonists of the estrogen related receptor signaling pathway with the pleiotropic PPARgamma coactivator (PGC) (AID 1224821; calls by dose curve;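 note: series mostly up to about 46 µM; lower luminescence signal means antagonism of PGC/ERR signalling; nearly all actives have a fitted effect of over 50% in size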). The method in brief:
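Luminescent read-out (One-Glo, 30 min at room temperature) following 18 h treatment of PGC/ERR cells at 37 C with compounds delivered in DMSO. Cells had settled 6 h at 37 C/5% CO2 before dosing.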

A short description of assay [10]: qHTS assay to identify small molecule antagonists of the estrogen related receptor signaling pathway with the pleiotropic PPARgamma coactivator (PGC) cell viability counter screen (AID 1224822; note: series mostly up to about 46 µM). The method in brief:
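Compounds in DMSO, with positive and negative controls, were applied to PGC/ERR cells (2,000/well) and left 17.5 h at 37 C before CellTiter-Fluor detection.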

Records with an inconclusive call do not appear. Unmarked numbers belong to inactive results. The source made the active and inactive calls. Unless noted, calls come from the whole dose curve; as a rule, active = well fitted curve in the direction sought with a large enough effect in the repeat runs; inconclusive = weak or mixed curves; inactive = no such curve, though single readings can be large; an effect the other way counts as inactive or inconclusive.
% is set by controls: 0 for no effect and ±100 for the full control effect.

Retinoic acid receptor RXR-alpha (Homo sapiens), sequence (P19793 whole entry, looked up): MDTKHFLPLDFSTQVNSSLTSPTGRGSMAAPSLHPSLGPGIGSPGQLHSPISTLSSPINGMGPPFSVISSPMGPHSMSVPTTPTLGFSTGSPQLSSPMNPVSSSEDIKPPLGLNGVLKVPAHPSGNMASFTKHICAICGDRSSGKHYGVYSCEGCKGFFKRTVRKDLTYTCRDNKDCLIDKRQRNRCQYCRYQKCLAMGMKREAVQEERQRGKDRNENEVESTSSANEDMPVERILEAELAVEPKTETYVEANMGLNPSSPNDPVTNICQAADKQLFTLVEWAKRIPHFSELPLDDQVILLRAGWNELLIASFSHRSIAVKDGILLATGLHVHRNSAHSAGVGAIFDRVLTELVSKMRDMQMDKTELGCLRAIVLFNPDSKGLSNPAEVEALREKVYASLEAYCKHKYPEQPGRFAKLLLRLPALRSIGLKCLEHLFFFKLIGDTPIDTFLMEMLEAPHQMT

`CCCOCCOCCO`: the Potency result in assay [1], in assay [2], in assay [3], in [4] and in assay [5] was “inactive” each time.
In the case of `CCCCCCCCCCCCCCC[C@H](O)[C@@H](N)CO`, the Potency result in [1], in [2], in assay [3], in [4] and in assay [5] was “inactive” each time.
With `CN1C(=O)CC(C)(c2ccccc2)C1=O` (stereo not given), the Potency entry in [1], in [2], in [3], in assay [4] and in [5] was “inactive” throughout.
As to `CO[C@H]1O[C@H](CO)[C@@H](O)[C@H](O)[C@H]1O`, the Potency entry in assay [1], in [2], in assay [3], in assay [4] and in [5] was “inactive” each time.
On to `COC(=O)c1cc(Cl)ccc1NS(=O)(=O)C(F)(F)F`, for which the Potency entry in assay [1], in assay [2], in assay [3] and in [4] was “inactive” in each case.
Take `O=C(CCC1CCN(Cc2ccccc2)CC1)c1ccc2c(c1)NCCCC2`: the Potency entry in assay [1], in assay [2], in assay [3], in assay [4] and in assay [5] was “inactive” in each case.
As to `Cc1nc2ccccn2c(=O)c1CCN1CCC(C(=O)c2ccc(F)cc2)CC1`, the Potency result in [1], in [2], in assay [3], in assay [4], in assay [5] and in assay [7] was “inactive” in each case. The Potency result in [9] was “inactive”. The result in assay [6], in assay [8] and in assay [10] was inactive.
Regarding `CCC(C(=O)OCCN(CC)CC)c1ccccc1` (stereo not given), the Potency result in assay [1], in assay [2], in assay [3], in assay [4] and in [5] was “inactive” throughout.
As for `OC/C(Br)=C(\Br)CO`, the Potency entry in assay [1], in assay [2], in assay [3], in assay [4] and in assay [5] was “inactive” each time.
With `CC(C)(C)C(=O)C(Oc1ccc(Cl)cc1)n1ccnc1` (stereo not given), the Potency entry in [1], in assay [2], in assay [3] and in [4] was “inactive” in each case.
For `c1ccc(COCc2ccccc2)cc1`, the Potency entry in assay [1], in [2], in assay [3], in assay [4] and in assay [5] was “inactive” throughout.
Take `COCC(O)CO` (stereo not given): the Potency result in assay [1], in assay [2], in assay [3], in assay [4] and in assay [5] was “inactive” in each case.
As to `O=C(O)C(Cc1cc(I)c(O)c(I)c1)c1ccccc1` (stereo not given), the Potency result in assay [1], in assay [2], in [3], in assay [4] and in [5] was “inactive” each time.
As for `C[N+]1(C)CCC(=C(c2ccccc2)c2ccccc2)CC1`, the Potency result in assay [1], in assay [2], in assay [3], in assay [4] and in [5] was “inactive” in each case.
In the case of `CCCCCCCCSCCO`, the Potency entry in assay [1], in assay [2], in [3], in [4] and in [5] was “inactive” each time.
As to `CCOc1cc(N)c(Cl)cc1C(=O)NCC1CN(Cc2ccc(F)cc2)CCO1` (stereo not given), the Potency entry in [1], in assay [2], in assay [3], in assay [4] and in assay [5] was “inactive” in each case.
For the compound `COc1ccccc1N=Nc1c(S(=O)(=O)O)cc2cc(S(=O)(=O)O)cc(NC(C)=O)c2c1O`, the Potency result in assay [1], in assay [2], in [4] and in assay [5] was “inactive” throughout. Moreover, the Potency in [3] was 22.9 µM (active).
`Cc1cc(OI)c(C(C)C)cc1-c1cc(C(C)C)c(OI)cc1C`: the Potency result in assay [1], in assay [2], in assay [3], in [4] and in [5] was “inactive” in each case.
As to `C[Si]1(C)O[Si](C)(C)O[Si](C)(C)O1`, the Potency entry in assay [1], in assay [2], in assay [3], in assay [4] and in assay [5] was “inactive” in each case.
As to `COc1cc2[nH]c(=O)[nH]c(=O)c2cc1OC`, the Potency result in assay [1], in [2], in [3], in assay [4] and in assay [5] was “inactive” in each case.
With `CC1(C)C(=O)N(Br)C(=O)N1Cl`, the Potency entry in assay [1], in assay [2], in assay [3], in [4] and in assay [5] was “inactive” in each case.
As to `COC(OC)(C(=O)c1ccccc1)c1ccccc1`, the Potency result in assay [1], in [2], in [3] and in assay [4] was “inactive” throughout.
In the case of `O=Cc1c(Cl)cccc1Cl`, the Potency entry in [1], in [2], in assay [3], in [4] and in assay [5] was “inactive” each time.
With `CCCCCCCCCCCCCCCCBr`, the activation in [1] is 0.932% [at 15.8 µM]. For the same compound, the activity change, negative = cytotoxicity in [2] is 2.29% [at 15.8 µM]; in assay [3], 5.27% [at 19 µM]. Also, the activity, negative = inhibition in [4] is -1.48% [at 19 µM]. For the same compound, the Potency entry in assay [5] is “inactive”.
Take `CC(C)OCC1CO1` (stereo not given): the Potency result in assay [1], in assay [2], in assay [3] and in [4] was “inactive” each time.
On to `CCN(Cc1cccc(S(=O)(=O)O)c1)c1ccc(C(=C2C=CC(=[N+](CC)Cc3cccc(S(=O)(=O)[O-])c3)C=C2)c2ccccc2)cc1`, for which the Potency entry in [1], in [2], in assay [3], in assay [4] and in [5] was “inactive” throughout.
For the compound `C=CCCCCCCCCCCCCCCCC`, the activation is 0.376% [at 6.98 µM] in assay [1] and -0.865% [at 8.36 µM] in assay [5]. Also, the activity change, negative = cytotoxicity in assay [2] is 6.72% [at 6.97 µM]; in [3] it was 0.367% [at 8.39 µM]. In addition, in [4], the activity, negative = inhibition was -14.9% [at 8.39 µM].
`CC(C)(C)C(=O)O`: in assay [1], the Potency was 39.1 µM (active). In addition, the Potency result in assay [2], in [3], in assay [4] and in assay [5] was “inactive” in each case.
As for `CC(=N\O)/C(C)=N/O`, the Potency entry in [1], in [2], in assay [3] and in assay [5] was “inactive” throughout.
Turning to `C[N+](C)(C)CCOC(N)=O`, the Potency result in assay [1], in assay [2], in [3], in assay [4] and in assay [5] was “inactive” throughout. Further, the compound was classed as inactive in assay [6] and in assay [10].
Take `CC1C2CC(CC2C2CCCC(O)C2)C1(C)C` (stereo not given): the Potency in [2] was 38.9 µM (active).
Take `CCN(CC)CCNC(=O)c1ccc(NC(C)=O)cc1`: the Potency entry in [1], in [2], in assay [3], in assay [4] and in assay [5] was “inactive” in each case. Further, the call in assay [6] and in [10] was inactive.
